According to paper PMC5349851, “Combinatorial bZIP dimers display complex DNA-binding specificity landscapes”:

Legend:
Test in all cases: SELEX-seq (CSI, HT-SELEX, round 3); SELEX-seq: 1x PBS (10 mM phosphate, 137 mM NaCl, 2.7 mM KCl) pH 7.6, 2.5 mM DTT, 50 ng/ul poly dI-dC, 0.1% BSA, 50 nM biotinylated bZIP (1:3 with partner for heterodimers), 100 nM library, room temperature, 1 h, 3 rounds; high values mean tight binding
Conditions in all cases: protein: recombinant;recombinant; copies: 1;1; dsDNA, one strand shown
[1] = molecular target: FOS;ATF2 (Homo sapiens;Homo sapiens, UniProt P01100;P15336 128-201;343-417, |)
[2] = molecular target: FOS;DBP (Homo sapiens;Homo sapiens, UniProt P01100;Q10586 128-201;246-324, |)
[3] = molecular target: T1, ATF5;CEBPG (Homo sapiens;Homo sapiens, UniProt Q9Y2D1;P53567 199-275;52-130, |)
T1 sequence 1: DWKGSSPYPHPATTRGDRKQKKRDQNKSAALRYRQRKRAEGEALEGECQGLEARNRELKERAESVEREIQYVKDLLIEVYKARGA
T1 sequence 2: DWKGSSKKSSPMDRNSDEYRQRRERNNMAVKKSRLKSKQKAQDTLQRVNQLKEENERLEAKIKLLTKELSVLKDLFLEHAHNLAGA

[4] = molecular target: ATF5;CEBPA (Homo sapiens;Homo sapiens, UniProt Q9Y2D1;P49715 199-275;273-345, |)
[5] = molecular target: ATF5;JUN (Homo sapiens;Homo sapiens, UniProt Q9Y2D1;P05412 199-275;243-316, |)
[6] = molecular target: T2, ATF5;BATF3 (Homo sapiens;Homo sapiens, UniProt Q9Y2D1;Q9NR55 199-275;26-99, |)
T2 sequence 1: T1 sequence 1
T2 sequence 2: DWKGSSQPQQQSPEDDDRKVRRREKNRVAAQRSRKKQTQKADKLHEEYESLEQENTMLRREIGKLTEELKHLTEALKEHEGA

[7] = molecular target: DDIT3;CEBPG (Homo sapiens;Homo sapiens, UniProt P35638;P53567 88-169;52-130, |)
[8] = molecular target: MAFB;ATF4 (Homo sapiens;Homo sapiens, UniProt Q9Y5Q3;P18848 212-305;269-346, |)
[9] = molecular target: T3, BATF2;ATF3 (Homo sapiens;Homo sapiens, UniProt Q8N1L9;P18847 8-85;77-150, |)
T3 sequence 1: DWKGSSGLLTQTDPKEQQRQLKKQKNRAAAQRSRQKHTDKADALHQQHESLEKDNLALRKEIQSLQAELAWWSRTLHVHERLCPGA
T3 sequence 2: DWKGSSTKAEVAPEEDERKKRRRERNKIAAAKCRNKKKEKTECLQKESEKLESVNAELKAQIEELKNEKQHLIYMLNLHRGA

[10] = molecular target: BATF2;JUN (Homo sapiens;Homo sapiens, UniProt Q8N1L9;P05412 8-85;243-316, |)
[11] = molecular target: BATF2;ATF4 (Homo sapiens;Homo sapiens, UniProt Q8N1L9;P18848 8-85;269-346, |)
[12] = molecular target: T4, BATF3;NFIL3 (Homo sapiens;Homo sapiens, UniProt Q9NR55;Q16649 26-99;64-134, |)
T4 sequence 1: T2 sequence 2
T4 sequence 2: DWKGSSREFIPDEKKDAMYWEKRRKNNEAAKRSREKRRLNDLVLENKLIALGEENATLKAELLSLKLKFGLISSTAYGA

[13] = molecular target: T5, CEBPE;CEBPE (Homo sapiens;Homo sapiens, UniProt Q15744;Q15744 195-267;195-267, |)
T5 sequence 1: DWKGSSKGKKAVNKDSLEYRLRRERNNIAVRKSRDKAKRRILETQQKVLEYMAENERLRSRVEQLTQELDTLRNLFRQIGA
T5 sequence 2: T5 sequence 1

[14] = molecular target: T6, JUNB;CEBPE (Homo sapiens;Homo sapiens, UniProt P17275;Q15744 259-332;195-267, |)
T6 sequence 1: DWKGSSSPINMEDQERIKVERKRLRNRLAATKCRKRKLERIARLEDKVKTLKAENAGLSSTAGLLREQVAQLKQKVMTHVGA
T6 sequence 2: T5 sequence 1

[15] = molecular target: T7, JUNB;BATF (Homo sapiens;Homo sapiens, UniProt P17275;Q16520 259-332;17-90, |)
T7 sequence 1: T6 sequence 1
T7 sequence 2: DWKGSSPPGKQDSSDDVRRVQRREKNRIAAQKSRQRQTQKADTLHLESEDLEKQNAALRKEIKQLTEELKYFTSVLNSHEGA

[16] = molecular target: T8, JUNB;FOSL1 (Homo sapiens;Homo sapiens, UniProt P17275;P15407 259-332;96-169, |)
T8 sequence 1: T6 sequence 1
T8 sequence 2: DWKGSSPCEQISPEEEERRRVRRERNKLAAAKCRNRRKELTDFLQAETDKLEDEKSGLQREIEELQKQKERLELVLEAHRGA

[17] = molecular target: JUNB;FOS (Homo sapiens;Homo sapiens, UniProt P17275;P01100 259-332;128-201, |)
[18] = molecular target: T9, JUNB;NFE2 (Homo sapiens;Homo sapiens, UniProt P17275;Q16621 259-332;221-337, |)
T9 sequence 1: T6 sequence 1
T9 sequence 2: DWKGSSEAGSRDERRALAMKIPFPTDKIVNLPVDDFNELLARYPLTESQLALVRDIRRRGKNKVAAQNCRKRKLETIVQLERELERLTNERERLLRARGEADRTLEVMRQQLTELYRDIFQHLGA

[19] = molecular target: JUNB;NFE2L1 (Homo sapiens;Homo sapiens, UniProt P17275;Q14494 259-332;609-725, |)
[20] = molecular target: T10, JUNB;HLF (Homo sapiens;Homo sapiens, UniProt P17275;Q16534 259-332;216-293, |)
T10 sequence 1: T6 sequence 1
T10 sequence 2: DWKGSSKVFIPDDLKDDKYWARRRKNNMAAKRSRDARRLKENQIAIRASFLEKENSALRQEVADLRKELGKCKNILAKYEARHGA

Sequence of DDIT3;CEBPG (P35638 other isoform, or with tags, fused parts or gaps |): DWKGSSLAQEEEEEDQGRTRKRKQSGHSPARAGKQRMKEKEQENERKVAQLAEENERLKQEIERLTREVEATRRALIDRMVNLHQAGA
Sequence of BATF2;ATF4 (P18848 other isoform, or with tags, fused parts or gaps |, chain 2 of 2, one chain of several): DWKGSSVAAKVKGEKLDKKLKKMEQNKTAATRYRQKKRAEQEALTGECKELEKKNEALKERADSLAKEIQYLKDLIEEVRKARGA
Sequence of JUNB;NFE2L1 (Q14494 other isoform, or with tags, fused parts or gaps |): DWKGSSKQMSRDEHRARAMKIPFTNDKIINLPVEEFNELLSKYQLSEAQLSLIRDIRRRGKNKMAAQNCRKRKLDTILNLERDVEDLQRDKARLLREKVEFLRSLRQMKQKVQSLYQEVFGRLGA
Sequence of ATF5;JUN (P05412 other isoform, or with tags, fused parts or gaps |): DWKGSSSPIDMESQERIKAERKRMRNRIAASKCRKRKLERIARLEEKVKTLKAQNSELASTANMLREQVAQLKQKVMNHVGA
Sequence of BATF2;JUN (P05412 other isoform, or with tags, fused parts or gaps |): as above
Sequence of MAFB;ATF4 (Q9Y5Q3 other isoform, or with tags, fused parts or gaps |, chain 1 of 2): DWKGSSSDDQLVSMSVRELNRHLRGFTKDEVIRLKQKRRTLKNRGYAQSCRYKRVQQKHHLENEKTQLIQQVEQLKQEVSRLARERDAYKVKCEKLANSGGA
Sequence of MAFB;ATF4 (P18848 other isoform, or with tags, fused parts or gaps |, chain 2 of 2): as the sequence (P18848 other isoform, or with tags, fused parts or gaps |, chain 2 of 2, one chain of several) above
Sequence of FOS;DBP (P01100 other isoform, or with tags, fused parts or gaps |): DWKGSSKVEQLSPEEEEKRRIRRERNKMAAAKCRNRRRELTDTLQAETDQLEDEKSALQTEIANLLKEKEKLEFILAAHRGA
Sequence of FOS;ATF2 (P01100 other isoform, or with tags, fused parts or gaps |, chain 1 of 2): as the sequence (P01100 other isoform, or with tags, fused parts or gaps |) above
Sequence of FOS;ATF2 (P15336 other isoform, or with tags, fused parts or gaps |, chain 2 of 2): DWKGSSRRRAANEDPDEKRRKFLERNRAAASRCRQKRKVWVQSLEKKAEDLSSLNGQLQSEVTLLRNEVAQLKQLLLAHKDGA
Sequence of JUNB;FOS (P01100 other isoform, or with tags, fused parts or gaps |): as the sequence (P01100 other isoform, or with tags, fused parts or gaps |) above

Sequence	binding signal [1]	binding signal [2]	binding signal [3]	binding signal [4]	binding signal [5]	binding signal [6]	binding signal [7]	binding signal [8]	binding signal [9]	binding signal [10]	binding signal [11]	binding signal [12]	binding signal [13]	binding signal [14]	binding signal [15]	binding signal [16]	binding signal [17]	binding signal [18]	binding signal [19]	binding signal [20]
ATGACGTCAT	1 relative CSI intensity (max = 1)	0.887 relative CSI intensity (max = 1)	0.529 relative CSI intensity (max = 1)	0.516 relative CSI intensity (max = 1)	0.742 relative CSI intensity (max = 1)	0.681 relative CSI intensity (max = 1)	1 relative CSI intensity (max = 1)	0.336 relative CSI intensity (max = 1)	0.0121 relative CSI intensity (max = 1)	0.299 relative CSI intensity (max = 1)	0.216 relative CSI intensity (max = 1)	0.218 relative CSI intensity (max = 1)	0.0521 relative CSI intensity (max = 1)	0.104 relative CSI intensity (max = 1)	0.784 relative CSI intensity (max = 1)	0.3 relative CSI intensity (max = 1)	0.188 relative CSI intensity (max = 1)	1 relative CSI intensity (max = 1)	1 relative CSI intensity (max = 1)	1 relative CSI intensity (max = 1)
ATGACGTAAT	0.133 relative CSI intensity (max = 1)	0.614 relative CSI intensity (max = 1)	0.502 relative CSI intensity (max = 1)	0.488 relative CSI intensity (max = 1)	0.289 relative CSI intensity (max = 1)	0.0199 relative CSI intensity (max = 1)	0.437 relative CSI intensity (max = 1)	0.108 relative CSI intensity (max = 1)	0.00842 relative CSI intensity (max = 1)	0.116 relative CSI intensity (max = 1)	0.119 relative CSI intensity (max = 1)	0.178 relative CSI intensity (max = 1)	0.0888 relative CSI intensity (max = 1)	0.0862 relative CSI intensity (max = 1)	0.0325 relative CSI intensity (max = 1)	0.017 relative CSI intensity (max = 1)	0.00946 relative CSI intensity (max = 1)	0.12 relative CSI intensity (max = 1)	0.116 relative CSI intensity (max = 1)	0.537 relative CSI intensity (max = 1)
CCTGACGTCA	0.00727 relative CSI intensity (max = 1)	0.057 relative CSI intensity (max = 1)	0.072 relative CSI intensity (max = 1)	0.0673 relative CSI intensity (max = 1)	0.288 relative CSI intensity (max = 1)	0.0107 relative CSI intensity (max = 1)	0.0315 relative CSI intensity (max = 1)	0.182 relative CSI intensity (max = 1)	0.00318 relative CSI intensity (max = 1)	0.0191 relative CSI intensity (max = 1)	0.0186 relative CSI intensity (max = 1)	0.00724 relative CSI intensity (max = 1)	0.00701 relative CSI intensity (max = 1)	0.00962 relative CSI intensity (max = 1)	0.0101 relative CSI intensity (max = 1)	0.00464 relative CSI intensity (max = 1)	0.00331 relative CSI intensity (max = 1)	0.0277 relative CSI intensity (max = 1)	0.0112 relative CSI intensity (max = 1)	0.00417 relative CSI intensity (max = 1)
ATGATGCAAT	–	0.0452 relative CSI intensity (max = 1)	0.687 relative CSI intensity (max = 1)	0.756 relative CSI intensity (max = 1)	0.0503 relative CSI intensity (max = 1)	0.00117 relative CSI intensity (max = 1)	0.574 relative CSI intensity (max = 1)	0.0202 relative CSI intensity (max = 1)	0.003 relative CSI intensity (max = 1)	0.00706 relative CSI intensity (max = 1)	0.0322 relative CSI intensity (max = 1)	0.0307 relative CSI intensity (max = 1)	0.139 relative CSI intensity (max = 1)	0.314 relative CSI intensity (max = 1)	–	–	–	0.116 relative CSI intensity (max = 1)	0.0453 relative CSI intensity (max = 1)	–
ATGACGCAAT	0.00209 relative CSI intensity (max = 1)	0.194 relative CSI intensity (max = 1)	0.902 relative CSI intensity (max = 1)	0.864 relative CSI intensity (max = 1)	0.0554 relative CSI intensity (max = 1)	0.00351 relative CSI intensity (max = 1)	0.339 relative CSI intensity (max = 1)	0.0526 relative CSI intensity (max = 1)	0.00454 relative CSI intensity (max = 1)	0.0567 relative CSI intensity (max = 1)	0.0339 relative CSI intensity (max = 1)	0.0474 relative CSI intensity (max = 1)	0.259 relative CSI intensity (max = 1)	0.333 relative CSI intensity (max = 1)	0.00832 relative CSI intensity (max = 1)	0.00312 relative CSI intensity (max = 1)	0.00347 relative CSI intensity (max = 1)	0.344 relative CSI intensity (max = 1)	0.169 relative CSI intensity (max = 1)	0.176 relative CSI intensity (max = 1)
ATGACGGAAT	–	0.0179 relative CSI intensity (max = 1)	0.0428 relative CSI intensity (max = 1)	0.0438 relative CSI intensity (max = 1)	–	–	0.0328 relative CSI intensity (max = 1)	0.014 relative CSI intensity (max = 1)	–	0.00635 relative CSI intensity (max = 1)	–	0.0076 relative CSI intensity (max = 1)	0.00629 relative CSI intensity (max = 1)	0.00513 relative CSI intensity (max = 1)	0.002 relative CSI intensity (max = 1)	–	–	0.0241 relative CSI intensity (max = 1)	0.0118 relative CSI intensity (max = 1)	0.00331 relative CSI intensity (max = 1)
